D3 ag – agonists of human D3 dopamine receptor | P35462 | D3R DiscoveRx beta-arrestin cells, luminescence, 90 min | max activation, % | 410,000 compounds, 0.58% hits | AID 652048; in the data active means max activation above about 30%; further: 0% is about no effect
Target sequence (P35462 whole entry, looked up): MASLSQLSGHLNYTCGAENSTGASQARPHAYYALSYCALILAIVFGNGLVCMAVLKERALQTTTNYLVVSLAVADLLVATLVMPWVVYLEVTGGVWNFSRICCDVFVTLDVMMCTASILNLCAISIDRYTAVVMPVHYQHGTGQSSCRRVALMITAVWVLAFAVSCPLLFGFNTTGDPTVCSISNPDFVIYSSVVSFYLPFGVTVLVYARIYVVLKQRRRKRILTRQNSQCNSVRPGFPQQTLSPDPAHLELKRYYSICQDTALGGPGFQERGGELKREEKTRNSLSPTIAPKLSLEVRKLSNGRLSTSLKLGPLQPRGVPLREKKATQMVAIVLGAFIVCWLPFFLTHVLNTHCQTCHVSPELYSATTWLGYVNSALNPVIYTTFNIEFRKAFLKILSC
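Agonist-mode cell screen: cells plated at 1500/well and incubated overnight at 37 °C, then exposed to library compounds for 90 min at 37 °C. Detection reagent was added for 30–60 min at room temperature, and luminescence was read.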
DRD3 antagonist – D3 dopamine receptor (human) antagonism; max response, negative = inhibition, %; D3R cells, DiscoveRx beta-arrestin luminescence, antagonist mode; active compounds read low; P35462; 360,000 compounds, 2.5% hits; in the data active means max response below about -50%; inconclusive means no clear call, values can overlap the other calls; further: on the % scale 0 is the no-effect control and ±100 the full control effect
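Cells expressing the human receptor were seeded at 1500 cells/well, incubated overnight at 37 degrees C in 5% CO2, then exposed to library compounds with dopamine controls for 90 minutes at 37 degrees C before luminescent detection.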
Giardia kill – Giardia lamblia killing | activity change, % at 7.66 µM, hits read low | 340,000 compounds, 0.15% hits | Giardia lamblia trophozoite viability; in the data active means activity change below about -80%; inconclusive means between about -30% and that limit;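 further: parasites exposed to compound for two days anaerobically before the ATP read; on the % scale 0 is the no-effect control and ±100 the full control effect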
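Anaerobic 48 hrs incubation at 37 deg C of 100 trophozoites/well with test compounds; ATPLite 1-Step luminescence, 15-30 min RT, reports cellular ATP as viability.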
B2AR arrestin – recruits beta-arrestin to the human beta2-adrenergic receptor; P07550; beta-arrestin recruitment to beta2AR, cell-based reporter; Potency, µM (top dose mostly 46.1 µM), for inactives: at the highest dose activation, usual class: activators; 330,000 compounds, 0.02% hits; AID 492947; active means well fitted activation curve with a large enough effect; inconclusive means small, poorly fitted or top-dose-only effect;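 further: potency means the concentration at half of the fitted maximal effect; 0% = DMSO controls and full agonism = EC100 isoproterenol or metaproterenol; nearly all actives have a fitted effect of over 65% in size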
An asterisk follows results filed as active; ? = inconclusive; / = no result shown. Sampled rows, rich in hits. Any-hit rate of the full collection: about 2.8%.

SMILES	D3 ag	DRD3 antagonist	Giardia kill	B2AR arrestin
FC(F)(F)c1ccccc1CN1CCN(Cc2ccccc2)CC1	-24	?	-2	0%
CN1C(=O)[C@@H](NC(=O)c2cc3ccccc3[nH]2)N=C(c2ccccc2)c2ccccc21	8	/	/	/
COC(=O)C1=C(c2ccccc2OCc2ccccc2)C[C@@H]2CC[C@H]1N2C(=O)NC1CCN(Cc2ccccc2)CC1	-71	-85*	32	3%
COc1ccc2c3c1O[C@H]1[C@H](O)CC[C@H]4[C@@H](C2)N(C)CC[C@@]341	5	/	/	/
C=C(COC(=O)CCC(=O)O)CC1CC(O)[C@]2(C)OC3CC4OC5C[C@]6(C)O[C@]7(C)CCC8OC9C[C@]%10(C)OC%11C(C)=CC(=O)OC%11CC%10OC9C[C@@H](C)C8OC7CC6O[C@]5(C)C/C=C\C4OC3CC2O1 (some centres undefined)	-7	5	-15	0%
C[C@@H](CO)NC(=O)[C@@H]1C=C2c3cccc4[nH]cc(c34)C[C@H]2N(C)C1	38*	/	/	/
CC1CCCC(C)N1/N=C/c1c[nH]c2ccc(Br)cc12 (centres undefined)	-14	-76*	17	-1%
COC(=O)[C@@H]1[C@@H](C(=O)OC)C2(c3ccccc3-c3ccccc32)N(c2ccc(Cl)cc2)N1C#N	-3	-76*	-18	-1%
CCOC(=O)c1cncn1[C@H](C)c1ccccc1	/	/	/	0%
O=[N+]([O-])c1cccc(CN2CCN(Cc3ccc(Br)cc3)CC2)c1	-7	-102*	4	0%
Cc1ccc2c(CN3CC=C(c4ccccc4)CC3)cc(=O)oc2c1C	40*	-27	12	-1%
CC1=CC(=O)OC2CC3OC4C[C@@H](C)C5OC6CC7O[C@]8(C)C/C=C\C9OC%10CC%11OC(CC(C)CO)CC(O)[C@]%11(C)OC%10CC9OC8C[C@]7(C)O[C@]6(C)CCC5OC4C[C@]3(C)OC12 (some centres undefined)	46*	60	1	0%
O=[N+]([O-])C(Br)(CO)CO	-1	/	/	/
CC1(C)CSC(Nc2ccc(F)c(Cl)c2)=N1	0	0	5	0%
COc1cc(CNCCc2c[nH]c3ccccc23)cc(OC)c1	-38	-68*	15	-1%
COc1ccc(-c2nc3ccc(Br)cn3c2CC(=O)N2CCCC2)cc1OC	-8	-52*	/	/
COC(=O)N(c1ccccc1)P1(=S)OCCO1	0	-5	-1	-1%
CCCC(C)C1(CC)C(=O)N=C(S)NC1=O (centres undefined)	0	/	/	/
CN1CCc2cc(O)cc3c2[C@H]1Cc1ccc(O)c(O)c1-3	-32	-84*	12	/
CCOC(=O)N(c1ccccc1)P1(=S)OCCO1	3	-52*	5	0%
O=c1[nH]c2ccccc2n1C1CCN(Cc2ccc(-c3[nH]c4cc5ncnc5cc4nc3-c3ccccc3)cc2)CC1	-16	-96*	/	/
Fc1ccc(C(OCCN2CCCC2)c2ccc(F)cc2)cc1	-46	-61*	-12	0%
CN1CCN(CCC(C#N)(c2ccccc2)c2ccccc2)CC1	-1	-80*	-2	0%
C[C@]12CC[C@H]3[C@@H](CCC4=C(O)C(=O)CC[C@@H]43)[C@@H]1CC[C@@H]2OC(=O)CCC1CCCC1	3	/	/	/
O=C(COc1ccc2ccccc2c1)N1CCN(C2CCN(Cc3ccccc3)CC2)CC1	-9	-23	12	0%
SMILES	D3 ag	DRD3 antagonist	Giardia kill	B2AR arrestin
CC[C@H]1C2C[C@H]3[C@@H]4N(C)c5ccccc5C45C[C@H](C2[C@H]5O)N3[C@@H]1O (some centres undefined)	-9	-55*	9	0%
COc1ccc(CC2c3cc(OC)c(OC)cc3CCN2C)cc1OC (centres undefined)	0	5	9	0%
NP(=O)(OCCCc1ccccc1)Oc1ccc(Cl)cc1 (centres undefined)	4	0	-8	-1%
CCNC1(c2cccs2)CCCCC1=O (centres undefined)	-10	/	/	/
COC(=O)C1=C(c2ccc(F)cc2OCc2ccccc2)C[C@@H]2CC[C@H]1N2C(=O)NC1CCN(Cc2ccccc2)CC1	-8	-108*	-6	0%
CCOC(=O)[C@]12Cc3cc(Cl)ccc3[C@H]1N(C1CCCCC1)C(=O)c1ccccc12	-9	-80*	/	/
O=C(Cc1c(-c2ccccc2)nc2ccc(Br)cn12)N1CCCC1	4	-9	/	/
CCOC(=O)[C@]12Cc3c(cc(OC)c(OC)c3OC)[C@H]1N(C)C(=O)c1ccccc12	-4	-63*	/	/
CC1(C)COC(Nc2cccc(Cl)c2)=N1	14	-55*	-9	0%
COC(=O)C1=C(c2cccc(OCc3ccccc3)c2)C[C@@H]2CC[C@H]1N2C(=O)NCCCc1ccccc1	0	0	-6	-1%
COc1ccccc1NC(=O)N(Cc1ccc2c(c1)OCO2)C1CCN(Cc2ccccc2)CC1	-34	/	/	/
CCc1ccc(CNCCc2c[nH]c3ccccc23)cc1	-19	?	-10	0%
COc1cc(C)cc(CN2CC=C(c3ccccc3)CC2)c1O	-7	?	-13	0%
COC(=O)C1=C(C(=O)OC)C2OC1c1cc3ccccc3cc12	-16	-58*	-2	/
COC(=O)C1=C(c2ccc(OCc3ccccc3)cc2)C[C@@H]2CC[C@H]1N2C(=O)NCc1ccccc1OC	-10	-25	/	/
CC(=O)O[C@H]1CC[C@]2(C=O)C3CC[C@]4(C)[C@@H](C5=CC(=O)OC5)CC[C@]4(O)C3CC[C@]2(O)C1 (some centres undefined)	/	/	-14	/
C[C@H]1[C@@H]2Cc3ccc(O)cc3[C@@]1(C)CCN2C	0	/	/	/
[O]=[Cd]	-8	/	/	/
COC(=O)C1=C(c2cccc(OCc3ccccc3)c2)C[C@@H]2CC[C@H]1N2C(=O)NCc1ccc(F)cc1	-3	0	-20	-1%
CNc1ccc(C(=O)CC(O)CCC(C)C2OC(=O)CC(O)CC(=O)CC(O)CC(O)CC(O)CC(O)CC3(O)CC(O)C(C(=O)OC)C(CC(O[C@@H]4O[C@H](C)[C@@H](O)[C@H](N)[C@@H]4O)/C=C/C=C/C=C/C=C/C=C/C=C/C=C/C2C)O3)cc1 (some centres undefined)	8	/	/	/
COc1ccc(C(C)=O)cc1CN1CC=C(c2ccccc2)CC1	-19	-101*	10	-1%
OC[C@@H](O)[C@H]1O[C@@H]2O[C@H](C(Cl)(Cl)Cl)O[C@@H]2[C@H]1O	4	/	/	/
COc1cc2c(cc1OC)-c1c(OC)c(OC)c(OC)c3ccnc(c13)C2=O	16	63	-83*	4%
Fc1ccc(C(OCCN2CCCC2)c2ccc(Br)cc2)cc1 (centres undefined)	-39	-73*	1	0%
O=C1NCN(c2ccccc2)C12CCN(C(c1ccccc1OC(F)(F)F)c1nnnn1Cc1ccccc1)CC2 (centres undefined)	30*	92	/	/
NC1(c2ccccc2)CCCCC1	1	/	/	/
COc1ccc2c3c1O[C@H]1[C@@H](O)C=C[C@H]4[C@@H](C2)N(C)CC[C@@]341	-4	/	/	/
O=C(COc1ccccc1)N1CCN(C2CCCC2)CC1	-4	?	11	-1%
O=[N+]([O-])c1cccc2c([As](=O)(O)O)cccc12	-4	2	-94*	-1%
